The values that follow come from the OligoGym collection.
Also: reference of the scale not given here.

One assay concerns the target GIP. Nature of the assay: pooled miR-30 sensor sort-seq; sequence = guide strand. As to conditions: shRNA.
As for TGATGTTGTGTTTCCAGTCATT, the sensor-assay potency score (higher = more potent) was -1.13.

In turn, TCTTGAATCAGCAAGTCCCGCA gave a sensor-assay potency score (higher = more potent) of -0.377.

As to AAAGTCTTGTTGGTGAATCTTG, the sensor-assay potency score (higher = more potent) was -0.684.

TTGTTGGTGAATCTTGTCCATG yielded a sensor-assay potency score (higher = more potent) of -1.48.

TTGTCCATGGCAATACTGTAGT came in with a sensor-assay potency score (higher = more potent) of -0.964.

The target of another assay is GJB7. Described as above. As to conditions: shRNA.
Turning to TATTCTAAAACAACTAATGTTA, the sensor-assay potency score (higher = more potent) is -0.542.

Consider TTTGTCTTCCAACTCAGCTTAG, for which the sensor-assay potency score (higher = more potent) was -1.04.

For TAGAGTTTCTTTCTGTGCCTTT, the sensor-assay potency score (higher = more potent) was 0.0219.

In the case of TACAGTATAGTACATAGTGAAT, the sensor-assay potency score (higher = more potent) was -1.64.

Sequence TATTTTTGGAGACAGCACTTAA came in with a sensor-assay potency score (higher = more potent) of -0.911.

As to TAGTACACATTTTACTATCTGT, the sensor-assay potency score (higher = more potent) was -0.554.

Regarding TTACAGTATAGTACATAGTGAA, the sensor-assay potency score (higher = more potent) was -0.477.

The sequence TTGTGTGTCACAGAGTAGCTTT yielded a sensor-assay potency score (higher = more potent) of -0.222.

As for TTCAACACAATACACAAGCATG, the sensor-assay potency score (higher = more potent) is -0.84.

On to TATACTAGTAAATTATAGGCGA, for which the sensor-assay potency score (higher = more potent) was -0.424.

TCTGACTCTAGAGTGACCCTTT: the sensor-assay potency score (higher = more potent) worked out at 0.802.

The next assay deals with GKN1. The assay is described as above. As to conditions: shRNA.
TTTGTGCACAATGCATGTCTTC showed a sensor-assay potency score (higher = more potent) of -0.893.

The sequence ATCCATAGTACACTGGTCGTGT had a sensor-assay potency score (higher = more potent) of 0.399.

Sequence TTCATTGTTGACACTCACTGAC displayed a sensor-assay potency score (higher = more potent) of 0.268.

For TGGTCGTGTAGCACGTTCCTGA, the sensor-assay potency score (higher = more potent) is -0.625.

On to TTTTCTGCACAGCATATTCAGA, for which the sensor-assay potency score (higher = more potent) was -0.973.

TACACTGGTCGTGTAGCACGTT displayed a sensor-assay potency score (higher = more potent) of -0.157.

In the case of TTGTGAACTTCATCTTGTCTTC, the sensor-assay potency score (higher = more potent) was -0.21.

For TTGTTGTCATCATTGACGTTGA, the sensor-assay potency score (higher = more potent) was -0.288.

As to TGATATTATAGTTAGCTAGGGC, the sensor-assay potency score (higher = more potent) was -0.211.

Consider ATTGTTGACACTCACTGACTGC, for which the sensor-assay potency score (higher = more potent) is -0.392.

In the case of TTCTTTTGAAAGAGTCTGGTTG, the sensor-assay potency score (higher = more potent) was 0.101.

Another assay has as its target GKN2. The assay is described as above. As to conditions: shRNA.
TAGAAGAGCATGATCCTGCATG showed a sensor-assay potency score (higher = more potent) of -0.328.

The sequence TATTTTCTGACTGAATCTCAAA came in with a sensor-assay potency score (higher = more potent) of -1.16.

Turning to TGGTAGAAGAGCATGATCCTGC, the sensor-assay potency score (higher = more potent) is -0.134.

TTTATAGTCAAAAATTGTGGTA gave a sensor-assay potency score (higher = more potent) of -0.623.

Take TTATAGTCAAAAATTGTGGTAG: the sensor-assay potency score (higher = more potent) came to 0.587.

Regarding TGACTTTTGAGTGTAAACCAAG, the sensor-assay potency score (higher = more potent) was -1.39.

In the case of TTAATTTGACTTTTGAGTGTAA, the sensor-assay potency score (higher = more potent) turned out to be 0.33.

In the next assay the target is GLA. The assay is described as above. As to conditions: shRNA.
TTATGTGACTTCTTAACCTTGA had a sensor-assay potency score (higher = more potent) of 0.747.

TTACTTGCTGATTCCAGCTGAG yielded a sensor-assay potency score (higher = more potent) of 0.0513.

On to AACTGTCACAGTAACAACCATC, for which the sensor-assay potency score (higher = more potent) was -1.1.

With AACATCAACAATTCTCTCCTGG, the sensor-assay potency score (higher = more potent) turned out to be 0.959.

TTTATTTCCAACATCTGCATAA came in with a sensor-assay potency score (higher = more potent) of -0.987.

Sequence TAGACATGAATAAAGGAGCAGC showed a sensor-assay potency score (higher = more potent) of -0.359.
